Results from PubChem BioAssay AID680 (PCMD, 2007).
Among all 62,000 compounds or so, about 120 (0.19%) were called active. The sample holds actives, similar compounds and a random draw of the others, so the mix is not that of the screen. Cut-off read from the data, not from the text of the source: active = inhibition above about 20% (passing the limit was not always enough); inactive = the rest.

Each compound was assayed against Coagulation factor XI (Homo sapiens) (UniProt P03951) (assay: human factor XIa inhibition by mixtures – biochemical, 10-compound mixtures, primary screen (AID 680;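 note: each value is inhibition by a whole ten-compound pool holding the compound; 0% = enzyme with no mixture and 100% = wells lacking enzyme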)). Settings: purified FXIa, fluorogenic substrate, pooled mixtures; at 5 µM; stronger effect = higher value.
Coagulation factor XI (Homo sapiens), sequence (P03951 19-387 limits assumed): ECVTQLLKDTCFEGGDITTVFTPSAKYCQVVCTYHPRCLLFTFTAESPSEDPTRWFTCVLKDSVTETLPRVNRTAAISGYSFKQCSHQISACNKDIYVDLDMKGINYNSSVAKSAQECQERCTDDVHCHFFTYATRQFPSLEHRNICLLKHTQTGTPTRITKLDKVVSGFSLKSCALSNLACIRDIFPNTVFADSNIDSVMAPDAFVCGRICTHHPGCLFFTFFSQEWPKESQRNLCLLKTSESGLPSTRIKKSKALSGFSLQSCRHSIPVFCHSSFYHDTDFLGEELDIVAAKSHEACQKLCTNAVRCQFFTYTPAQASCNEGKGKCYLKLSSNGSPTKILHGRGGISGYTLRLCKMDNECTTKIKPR
Coagulation factor XI (Homo sapiens), sequence (P03951 388-625 limits assumed): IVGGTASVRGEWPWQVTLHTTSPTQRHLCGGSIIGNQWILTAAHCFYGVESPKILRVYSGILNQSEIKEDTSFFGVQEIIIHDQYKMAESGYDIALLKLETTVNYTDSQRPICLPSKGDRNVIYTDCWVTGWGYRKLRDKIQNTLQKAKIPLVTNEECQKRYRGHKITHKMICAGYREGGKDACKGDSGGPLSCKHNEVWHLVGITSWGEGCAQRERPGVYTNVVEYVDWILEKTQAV

inhibition, inactive:
O=S(=O)(c1cccc(-c2nnc(SC(F)F)n2-c2ccccc2)c1)N1CCCCC1 6.38%, CCOC(=O)C(C(=O)OCC)C(C#N)c1ccccc1 (configuration not stated) 3.99%, Cc1ccc(S(=O)(=O)N(C)CC(=O)N2CCc3ccccc32)cc1 4.38%, Cc1ccc(C(=O)O)cc1S(=O)(=O)NCC1CCCO1 (configuration not stated) 8.82%, Cn1c(NC(=O)c2ccco2)c(-c2ccccc2Cl)c(=O)c2ccccc21 7.49%, Cc1cc(C)c2c(n1)nn1c(-n3ccnc3)cc(C)nc21 4.82%, O=C(Nc1ccc(Cl)cn1)c1cnn2cccnc12 3.33%, CCOC(=O)N1CCC(Nc2c(NCCCN3CCN(c4ccc(OC)cc4)CC3)c(=O)c2=O)CC1 12.6%, O=c1c2ccccc2nnn1CSc1nc2sc3c(c2c(=O)n1CC1CCCO1)CCC3 (configuration not stated) 0.04%, COc1ccc(CCNC(=O)C2CCCN(Cc3nc(-c4cccc(Cl)c4)oc3C)C2)cc1OC (configuration not stated) 10.1%, Cc1ccc(S(=O)(=O)C(C#N)c2nc3ccccc3nc2N2CCCC2)cc1C (configuration not stated) -0.215%, O=C1CSC(c2cccc(F)c2)N1c1ccccc1F (configuration not stated) 1.83%, COC(=O)CNS(=O)(=O)c1ccc(Cc2ccc(S(=O)(=O)NCC(=O)OC)cc2)cc1 13.4%, O=C(Cn1nc(Cc2cccnc2)c2ccccc2c1=O)NCC1CCCO1 (configuration not stated) 1.16%, O=C(Nc1cccc(-c2nnc(-c3ccccc3)o2)c1)C1CCCO1 (configuration not stated) -7.16%, O=C(CSc1nc2c(cnn2-c2ccc(F)cc2)c(=O)[nH]1)N1CCCCCC1 2.05%, COc1ccc(N2CCN(C(=O)CSc3nnc4ncccn34)CC2)cc1 3.9%, COc1cccc2c(C)c(C(=O)O)[nH]c12 -18%, CCOc1ccccc1NC(=O)Nc1cc(OC)ccc1OC 1.07%, O=C(c1ccccc1)c1ccc(OC(=O)N2CCCC2)cc1 5.6%, C=CCNC(=O)C12CC3CC(C1)CC(C(=O)NCC=C)(C3)C2 4.77%, CC(=O)NC(C)(C)C1CC=C(C)/C(=N\O)C1 (configuration not stated) 6.99%, CCOC(=O)c1c(C)nc(-c2ccccc2)nc1NC(=O)C(C)C 5.54%, Cc1cc(C)c(C#N)c(SCc2[nH]nc3c2C(c2ccccc2)C(C#N)=C(N)O3)n1 (configuration not stated) 1.67%, CCC(CC)C(=O)Nc1cc(C(=O)OC)cc(C(=O)OC)c1 -1.44%, CCc1ccccc1N(CC(=O)NCCSCc1ccco1)S(C)(=O)=O -9.75%, COC(=O)C1=C(C)NC2=C(C(=O)c3ccccc32)C1c1ccc(-c2ccc(C(=O)O)cc2)o1 (configuration not stated) 8.48%, COC(=O)C1=C(C)N(C)C(C)=C(C(=O)OC)C1c1cccc(Br)c1 4.43%, COc1ccccc1-c1cc(C(=O)N2CCCCC2)no1 3.06%, CCOC(=O)C1CCN(C(=O)Cc2c(C(=O)O)[nH]c3ccccc23)CC1 6.1%, CCc1ccc(-c2nnn(Cc3nc4ccccc4s3)n2)cc1 9.76%, COc1ccc2c(CC(=O)Nc3nnc(C4CC4)s3)coc2c1 4.86%, COc1cc2cc(CN(CCN3CCCC3)C(=O)Nc3ccccc3Cl)c(=O)[nH]c2cc1OC 2.35%, Cn1c(-c2ccc(F)cc2)cnc1SCC(=O)NCc1ccco1 -1.83%, COc1ccc(CN2C(=O)CN=C2Nc2ccc(C)cc2C)cc1 9.03%, Fc1ccc(-c2nnc(CSc3nnc(-c4ccc5c(c4)OCO5)o3)o2)cc1 0.485%, Cc1cc(NS(=O)(=O)c2ccccc2)no1 7.83%, Cc1cnc(C(=O)OCC(=O)Nc2ccc(Cl)cc2Cl)cn1 6%, O=C(Nc1ccc(-c2nnc(-c3ccccc3)o2)cc1)C1CCCO1 (configuration not stated) 9.26%, N=c1c2c3c(sc2ncn1CCCN1CCOCC1)CCCCC3 42.3%, CCN(CC)CCN1C(=O)C(=O)/C(=C(/O)c2ccccc2)C1c1ccccc1F (configuration not stated) 4.21%, O=C(NC1CCCCC1)N1CCc2[nH]c3ccccc3c2C1 7.75%, O=C(NCCCN1CCN(c2ccccc2F)CC1)C1CCC(=O)N1C1CCCCC1 (configuration not stated) 0.475%, Cc1ccccc1Cn1c(=O)[nH]c2ccccc21 4.81%, COc1ccc(CSc2nc(N3CCOCC3)c3c(c2C#N)CC(C)(C)OC3)cc1 -0.245%, O=S(=O)(NCCNS(=O)(=O)c1ccccc1)c1ccccc1 -3.77%, CCOC(=O)CSc1nnc(CNC(=O)Cc2ccccc2)n1-c1ccccc1OC 13.1%
